Key:
Experiment in all cases: PBM binding z-score (relative to random genomic background probes); higher = stronger binding; sequences stand for … in GC…GCGATTGACAGCGTAGAATGAAGG
[1] = tested on: PPARg:RXRa DBDmut IVT, anti-RXR (DBD mutation: RXRa K156A/R161A, NR concentration 270 nM, RXRa partner concentration 90 nM)
Summary of the method: (§1)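 The probes on custom Agilent 4×180K protein-binding microarrays were double-stranded, with 34-nt variable regions bearing direct-repeat seeds, single-nucleotide variants, half-site ablations and random human genomic background sequences. Incubation lasted 1 h with ligand-free nuclear receptor dimers in PBS pH 7.4, 2% milk, 0.02% Triton X-100, 1 mM DTT, 0.2 mg/mL BSA and 0.4 mg/ml salmon testes DNA. Antibodies against each partner (one per run) detected bound dimers, and fluorescence scans were regression-normalized. Binding z-scores take the random background probes as reference.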

[2] = tested on: PPARg:RXRa IVT, anti-PPARg (NR concentration 270 nM, RXRa partner concentration 90 nM)
Summary of the method: as §1

[3] = tested on: PPARg DBDmut:RXRa IVT, anti-PPARg (DBD mutation: PPARg1 K132A/R137A, NR concentration 270 nM, RXRa partner concentration 90 nM)
Summary of the method: as §1

[4] = tested on: PPARg DBDmut IVT, anti-PPARg (DBD mutation: PPARg1 K132A/R137A, NR concentration 270 nM)
Summary of the method: as §1

[5] = tested on: PPARg homodimer (NR concentration 180 nM)
Summary of the method: as §1

[6] = tested on: PXR:RXRa (NR concentration 270 nM, RXRa partner concentration 90 nM)
Summary of the method: as §1

[7] = tested on: PXR homodimer (NR concentration 270 nM)
Summary of the method: as §1

[8] = tested on: RARa:RXR (NR concentration 270 nM, RXRa partner concentration 90 nM)
Summary of the method: as §1

[9] = tested on: RARa homodimer (NR concentration 270 nM)
Summary of the method: as §1

[10] = tested on: RARb:RXRa (NR concentration 270 nM, RXRa partner concentration 90 nM)
Summary of the method: as §1

[11] = tested on: RARb homodimer (NR concentration 270 nM)
Summary of the method: as §1

[12] = tested on: RARg:RXRa (NR concentration 270 nM, RXRa partner concentration 90 nM)
Summary of the method: as §1

[13] = tested on: RARg homodimer (NR concentration 270 nM)
Summary of the method: as §1

[14] = tested on: RXRa DBDmut IVT, anti-RXR (DBD mutation: RXRa K156A/R161A, NR concentration 90 nM)
Summary of the method: as §1

[15] = tested on: RXRa homodimer (NR concentration 180 nM)
Summary of the method: as §1

[16] = tested on: THRa:RXRa (NR concentration 90 nM, RXRa partner concentration 90 nM)
Summary of the method: as §1

[17] = tested on: THRa homodimer (NR concentration 90 nM)
Summary of the method: as §1

[18] = tested on: VDR homodimer (NR concentration 270 nM)
Summary of the method: as §1

Sequence	PBM binding z-score [1]	PBM binding z-score [2]	PBM binding z-score [3]	PBM binding z-score [4]	PBM binding z-score [5]	PBM binding z-score [6]	PBM binding z-score [7]	PBM binding z-score [8]	PBM binding z-score [9]	PBM binding z-score [10]	PBM binding z-score [11]	PBM binding z-score [12]	PBM binding z-score [13]	PBM binding z-score [14]	PBM binding z-score [15]	PBM binding z-score [16]	PBM binding z-score [17]	PBM binding z-score [18]
CGGCCAAGGTCATAGGAGGTCAGTGAAGACAGAT	2.94	4.46	-0.828	-0.774	4.97	6.76	3.6	5.88	1.82	5.29	5.15	6.78	7.19	3.51	6.42	5.33	2.88	4.3
CCGACTGAGGCATAAGGTTACCATAAGCCAGCCC	0.216	-0.451	-0.747	-0.854	0.366	0.286	-0.308	1.03	0.101	0.876	1.13	0.506	0.395	0.281	0.885	2.07	1.53	0.195
AGTTAAAGTTCACTAGGTAACGTAAGATTCAGCT	2.6	4.69	1.44	1.19	2.19	3.54	2.11	2.66	1.6	4.51	3.53	4.38	4.95	3.86	3.07	1.92	0.252	3.22
GCTAGTTGGTCAGAAAAAGGTCACACACCGGTCG	0.771	2.29	-0.31	-0.0601	4.2	4.56	1.01	5.62	1.53	4.17	5.21	5.28	4.72	0.268	4.82	3.52	1.44	1.71
GCTGCTAGGGCAGGTTGGTCAGCTAACGGGTACG	0.814	0.109	-1.41	-2.26	-0.535	-0.732	-0.597	-0.985	-1.07	1.16	0.705	-0.148	0.544	-0.241	-0.467	-0.443	-0.665	-0.232
GCTGCTAGCTCAACTGATGGTCAGCTAAAGCTCG	-0.64	-0.817	-1.66	-1.33	-1.88	-0.933	-1.77	-1.22	-1.08	-0.407	-0.699	-0.731	-0.78	-0.306	-0.88	-0.877	-1.48	-1.04
TAGCCTAGGTCAGATCGGGCCTGTATACGCTATA	0.244	1.36	-0.328	0.156	0.016	0.238	-0.728	1.22	-0.734	2.8	1.97	2.53	3.21	-0.396	1.29	2.64	-0.216	-0.157
TTACCAAGGTGAAAGGTAGTTGATGCACGCCTTG	2.96	3.26	0.619	0.152	0.643	0.603	-0.0575	1.41	0.138	1.56	0.674	1.1	0.73	0.0303	1.67	1.73	0.341	-0.225
CGAACTAGGTCATCCAGGACAGTGCATACATTGA	8.26	8.19	1.89	1.6	1.98	2.11	1.49	2.35	0.873	3.91	3.21	4.04	4.52	2.45	2.88	3.65	2.06	2.29
ACTATTAGTTGAGACGAGGACAACCGATAGGTTG	0.000503	0.208	0.291	0.661	0.842	0.431	0.155	1.33	0.918	0.366	0.638	0.27	0.902	0.0973	0.226	3.9	2.56	0.657
ATATGTGGGTTACATCCGGGTCATTCAGGCTATG	6.84	6.81	2.1	2.31	2.37	3.72	2.92	3.51	1.06	2.01	2.79	3.53	1.94	1.08	3.17	3.75	3.01	3.65
CCAGACAGGTGAAAGCTAACTCAGTCTGGTACGC	1.15	0.32	-0.519	-0.546	-0.106	-0.352	-0.314	-0.197	-0.137	0.542	-0.273	0.135	0.254	-0.328	0.326	-0.0859	-0.832	-0.146
CATTACGGGTCAAGGTTATAGCACGGGTGGTACG	3.5	4.53	0.969	1.08	2.26	3.72	0.701	4.69	1.58	4.43	3.78	5.08	5.37	1.61	6.03	3.51	1.29	2.04
CAGTCTAGGTCAGGGCCAGTATAGGAGGAACGTT	5.44	4.91	0.454	-0.134	1.53	0.376	0.305	1.2	0.439	3.48	2.84	3.02	3.96	0.701	1.55	2.42	1.52	0.322
CAAACTAGGTCACGAAAGGTCTAAGTCGAATGAC	8.65	9.08	1.37	1.82	2.76	3.68	0.0383	3.59	0.679	4.39	3.98	5.04	5.84	1.6	4.23	4.1	1.73	0.873
TCTTGTAGATCAATAGAGGTTCAGAAAGTGCGCT	1.62	0.382	0.0591	1.1	-0.371	1.06	0.746	0.485	0.189	0.0734	0.168	0.234	0.116	0.728	0.478	0.501	-0.823	1.37

Sequence	PBM binding z-score [1]	PBM binding z-score [2]	PBM binding z-score [3]	PBM binding z-score [4]	PBM binding z-score [5]	PBM binding z-score [6]	PBM binding z-score [7]	PBM binding z-score [8]	PBM binding z-score [9]	PBM binding z-score [10]	PBM binding z-score [11]	PBM binding z-score [12]	PBM binding z-score [13]	PBM binding z-score [14]	PBM binding z-score [15]	PBM binding z-score [16]	PBM binding z-score [17]	PBM binding z-score [18]
CCTACTGGGCCAAGGTCAATGATCAGTCAAAGCA	3.63	4.57	-0.437	-1.01	1.4	2.51	0.323	2.81	0.147	3.27	3.38	3.51	3.62	0.404	3.12	3.18	1.77	1.61
GCTAGTTGGTCAGTAACAGGTCACACACCGGTCG	0.713	1.57	-0.131	0.285	1.45	1.85	0.169	2.32	1.15	2.24	3.38	2.86	2.06	0.0356	2.11	2.13	1.06	0.753
CAAACTAGGTTAAGGTCAAAGTCGGTTTGTGCCA	7.61	7.5	2.24	3.72	4.36	5.2	3.07	5.71	2.29	4.32	4.49	5.11	4.99	2.74	5.29	4.54	5.29	4.48
CGTCCAAGGTCAGAGAGGTTAGTGAATGCCGAGT	2.24	2.47	-0.113	-0.422	2.06	3.93	4.8	3.47	0.223	4.7	3.85	4.7	5.08	2.6	3.73	3.45	1.87	2.96
GATACAGGGTCAAGGCCAGTGTACGCGTATTGAT	2.53	3.95	0.493	-0.124	2.17	3.97	0.209	4.47	0.237	4.41	3.55	5.61	5.38	2.22	6.4	3.55	1.08	2.13
CCTACTGGGCCATCAGCTCATTGATATCAACGTT	3.97	3.36	-0.394	-0.205	-0.413	-0.673	-0.788	-0.689	-0.576	-0.0601	-0.431	-0.217	0.0511	-0.384	-0.717	-0.526	-0.399	-0.517
CCGACTGGGGCAAAGGTTATCATACTCAGTACGA	4.35	5.85	-0.186	0.138	2.13	2.11	-0.0954	3.14	-0.00422	2.08	1.89	3	1.45	0.137	3.11	1.66	-0.0355	0.133
TCTCGGAGGACACGAAAGGTCAGAGCACGACATC	1.29	1.57	0.69	-0.292	4.15	4.24	0.7	4.89	2.34	4.09	4.5	5.01	5.15	1.04	4.09	3.67	1.29	1.49
CAAGACAGGTGAAAGGTAACTCAGTCTGGTACGC	1.61	2.88	0.223	0.183	0.995	1.09	0.0379	1.92	0.108	1.57	0.906	1.58	0.784	-0.244	2.35	1.2	0.0377	-0.217
TCTAGCAGGCCAGAGGGCCACTCAAGAGGTACGG	0.914	-0.0389	-0.285	-0.851	-0.331	-0.535	-0.284	-0.732	-0.342	0.248	-0.0244	-0.057	-0.117	-0.104	0.144	-0.545	-1.1	-0.232
CCGAGTGGGGCAAGGTTACCATAACGCACAGCCA	1.75	3.14	-0.586	-0.492	0.921	0.439	0.123	1.16	-0.144	1.4	1.3	1.07	1.2	-0.421	1.3	1.53	0.265	0.121
CAAGACAGGTGAGAAGGTAACTCAGCCTCGATTA	0.761	1.21	-0.174	-0.268	0.64	0.215	0.678	0.355	0.384	0.867	0.607	0.784	0.824	-0.536	0.481	0.413	0.475	-0.249
TCATATAGGTAAACAGGTGAAAGACCGTAAGTTA	4.76	4.63	1.09	1.03	1.16	0.687	0.35	1.22	1.07	0.77	0.437	0.712	0.452	1.32	1.17	0.539	0.114	0.225
TGAGTGAGGTTAAAGATCAGGGAACGTGGCGTCG	0.116	1.91	0.365	0.826	1.29	2.13	0.027	3.26	0.307	2.15	1.06	2.51	1.37	1.05	4.01	2.43	0.575	0.834
AGAACGAAGGCAATGAGTTGATAGCACGGGTGGC	-0.602	-0.376	0.0932	-0.515	-1.7	-0.512	-0.132	-0.69	-0.881	-0.477	-1.03	-0.228	-0.122	-0.299	-0.105	-0.732	-1.11	-0.223
